Data taken from ChEMBL document CHEMBL3988442, “University of Dundee, Small-Polar-MMV Screening Library” (2021).
Out of some 48,000 compounds screened, about 13,000 (27%) showed an effect of 50% or more. The list shows a part of the results.

What follows are compounds tested on Wolbachia pipientis (assay: Anti-Wolbachia Cell-Based Screen). Details: 5 µM.
Type: functional
Parameters: scale not given: in the data most compounds retested in dose-response had high values

Compound	Percent Effect
Cc1nn(CCO)c(C)c1CNC1CCc2c(Cl)cccc21 (centres undefined)	9.566%
CCC1CCCCN1S(=O)(=O)c1c(C)noc1C (centres undefined)	-6.559%
CN(C)C(=O)COc1ccccc1CNC1CCc2ncnn2C1 (centres undefined)	-0.6489%
Cl.Cl.Cl.c1cncc(CNc2ccc3nc(C4CCNCC4)nn3c2)c1	-18.54%
CCN(CC)CCn1c(NC(=O)c2scnc2C)nc2ccccc21	105.9%
COc1ccnc(CN2CCC=C(C(C)NC(C)=O)C2)c1OC (centres undefined)	-37.4%
O=C(COc1ccc(F)cc1)N1CCO[C@H]2[C@@H](OCC3CC3)CC[C@@H]21	107%
CN(C)S(=O)(=O)NCC(O)c1cc2ccccc2s1 (centres undefined)	-1.975%
Cc1ccccc1C1CCN(CCn2cc(-c3nccs3)nn2)C1 (centres undefined)	-6.567%
CCc1noc(C(C)N2CCN(Cc3ncc(C(C)(C)C)o3)CC2)n1 (centres undefined)	-21.42%
Cc1ccc(NC(C)C(=O)NCc2cccs2)cc1Cl (centres undefined)	-17.21%
CCOCCN1CCN(Cc2nc(C)no2)CC1CC (centres undefined)	-13.77%
Cc1csc(N2CCN(C(=O)c3cc(C4CC4)[nH]n3)CC2)n1	-15.84%
O=C(NCc1cccnc1N1CCCC(O)C1)c1ccc2[nH]nnc2c1 (centres undefined)	86.94%
O=C(O)C(F)(F)F.O=C([C@H]1CCCO1)N1CCCC2(CCN(Cc3ccncc3)C2=O)C1 (some centres undefined)	14.29%
CC(C(=O)O)N1CC2(CCC1=O)CCN(CCSc1ccccc1)CC2 (centres undefined)	-16.96%
CC(=O)N1CCC(NC(C)c2cnn(-c3ccc(F)cc3F)c2C)CC1 (centres undefined)	-2.797%
COCC1CC2(CCN(C(=O)c3ccccc3C)CC2)CN1C(C)C.O=C(O)C(F)(F)F (centres undefined)	101.7%
CC(C)CCC(=O)N1CCC(c2nnc(CN(C)CCO)n2C)CC1	-15.68%
Cn1cc(CN(C(=O)C2COc3ccccc3C2)C2CC2)cn1 (centres undefined)	-27.95%
O=S(=O)(C1CC1)N1CCC2(CC1)COC(COc1cccnc1)C2 (centres undefined)	-3.155%
Cc1cnn(CCNC(C)C(=O)Nc2ccc(Cl)cn2)c1 (centres undefined)	-21.66%
CCS(=O)(=O)N1CC[C@H]2[C@H]1CC(=O)N2Cc1csc(C)n1	96.63%
CC(=O)NC(C)CC(=O)NCc1cccnc1Oc1ccccc1C (centres undefined)	-2.321%
O=C(NCc1ccc2c(c1)OCCO2)N1CCC(CO)CC1	-3.134%
COCC1CN(Cc2cc(C)on2)Cc2cn(C)nc21 (centres undefined)	6.327%

Compound	Percent Effect
O=C1N(C2CCCCC2)CCCC12CCN(S(=O)(=O)c1cccnc1)C2 (centres undefined)	14.14%
COc1ccc(CNC(=O)NC(C)Cn2cccn2)cc1O (centres undefined)	8.397%
Cc1cc(C)n(Cc2cc(C(=O)N3CCCC3c3ccccn3)n[nH]2)n1 (centres undefined)	101.3%
CN(C)S(=O)(=O)N1C[C@@H]2CC[C@H](C1)N(Cc1ccc3[nH]ccc3c1)C2	10.36%
Cc1nc(CSc2nc(=O)ccn2C(C)C)cs1	-10.57%
CN(C)c1nccc(-c2cnc(N(C)C)[nH]c2=O)n1	117.9%
CN(C)c1nccc(N2CCO[C@H]3CN(Cc4nccn4C)C[C@H]32)n1.O=C(O)C(F)(F)F	90.41%
FC(F)(F)c1cccnc1N1CCC(OC2CCOCC2)CC1	1.629%
Cc1cccc(C(=O)Nc2cccc3c2CCCC3)n1	-12.03%
CCN(Cc1ccccc1)Cc1nc2c(cnn2C)c(=O)[nH]1	106.9%
CCNC(=O)[C@@H]1CCCN1[C@@H](C(=O)NC)c1ccccc1OC.Cl	2.638%
CC(NC(N)=O)C(=O)NCc1ccnc(Oc2ccc(F)cc2)c1 (centres undefined)	-14.04%
CC(Sc1nncn1C)C(=O)NCCCOc1ccc(F)cc1 (centres undefined)	7.065%
NC(=O)CCC1CCCN(c2ccnc3cc(F)ccc23)C1 (centres undefined)	94.8%
Cn1cc(C(=O)NCCC(=O)N2CCCCC2)c(-c2cccnc2)n1	-19.31%
COCCn1cc2c(n1)C(CNCc1nccs1)OCC2.O=C(O)C(F)(F)F.O=C(O)C(F)(F)F (centres undefined)	108.5%
CC1CN(C)c2ccccc2CN1C(=O)CSc1ccncc1 (centres undefined)	-15.08%
CC(C)n1nc(CN2CCCC2=O)c2c1CN(C(=O)c1ccno1)C2	92.04%
CC1CCN(CC2CCCN(C(=O)Nc3ccccn3)C2)CC1 (centres undefined)	-7.919%
CCc1noc(CN2CCN(C(=O)c3ccccn3)CC2)n1	-5.851%
CC(C)c1cc(NC(=O)CN2CCc3ccccc3C2)on1	0.7279%
CC(=O)N(Cc1ccc(NCc2cnn(C(C)(C)C)c2)cc1)C(C)C	111.1%
COc1ccccc1CN(C)C(=O)c1cc(CN2CCC(O)CC2)on1	-15.1%
COc1ccc(-c2cc3nn(CC(N)=O)c(=O)n3c(C)n2)cc1	110.8%
CCS(=O)(=O)Cc1nnnn1-c1ccccc1	1.834%
CNC(=O)CN1CCCC1c1ccccc1Br (centres undefined)	2.059%

Compound	Percent Effect
Cc1cccc(CN2C[C@@H]3CN(C(=O)c4ccco4)C[C@@H]3C2=O)c1	-8.497%
CC(C)CCN1C2(CCN(C(=O)N(C)C)C2)c2ccccc2S1(=O)=O (centres undefined)	108.8%
Cc1ccc(N2CCCC(N(C)Cc3noc(C4CC4)n3)C2)nn1 (centres undefined)	-34.27%
C=C(C)COc1cccc(CNC(COC)c2ccnn2C)c1 (centres undefined)	4.309%
CC(NC(=O)NCCNc1cccc(F)c1C#N)c1cccs1 (centres undefined)	10.58%
CC(C)(C)C(N)c1nc(-c2nnc[nH]2)no1 (centres undefined)	-10.11%
COc1cc(N2CCC3(CC(=O)N(Cc4csc(C)n4)C3)C2)ncn1 (centres undefined)	116.5%
Cc1nocc1C(=O)N1CCc2c(CN(C)C(C)C)n[nH]c2C1	-1.781%
COCc1noc(Cn2c(=O)[nH]c3ccccc32)n1	93.82%
CC(C)N(C)Cc1cc(=O)n2c(n1)CN(S(=O)(=O)C1CC1)CCC2.O=C(O)C(F)(F)F	109.3%
O=S(=O)(Nc1cnc(N2CCOCC2)nc1)c1ccc(C(F)(F)F)cc1	-10.38%
Cc1ncsc1-c1nnc(C2CCN(Cc3ccccc3F)CC2)o1	106.9%
Cc1cccc(OCCNC(=O)CN2CCCC2Cn2cccn2)c1 (centres undefined)	-3.043%
Cn1cc(CN2CCCC(CCc3c(F)cccc3F)C2)cn1 (centres undefined)	4.691%
c1cc(-c2c[nH]nc2C2CCCCC2)nc(N2CCCCCC2)n1	78.4%
CCOc1cc(C)c(-c2cc(N)[nH]n2)cc1OCC	103.8%
N#Cc1ccc(N2CCCC3(CCN(c4cccnc4)CC3)C2)cc1.O=C(O)C(F)(F)F	32.72%
CCn1cnnc1C1CCN(C(=O)Cc2ccc(OC)c(F)c2)CC1	-0.6685%
O=C(CCn1cncn1)N1C[C@H]2CC[C@@H]1CN(Cc1cccnc1)C2	2.407%
CC(=O)N1CCCC(C(=O)Nc2ccccc2Cc2ccccc2)C1 (centres undefined)	4.475%
O=C(CCc1cccs1)N1CCc2[nH]nc(COc3ccccc3)c2C1	98.05%
CN(CCO)Cc1cc(=O)n2cc(Br)ccc2n1	0.309%
CN(C)C(=O)c1ccc(OC2CCCC2)cc1	1.251%
COc1c(C)cnc(CNC(=O)CCc2nc3ccccc3[nH]2)c1C	4.531%
Cc1cc(C)n(CC(=O)N2CCC(c3nc(C)no3)CC2)n1	-3.198%
CC1CN(C)CCN1C(=O)c1cnc2onc(CC(C)(C)C)c2c1 (centres undefined)	4.024%

Compound	Percent Effect
Cc1cc(C(=O)Nc2ccc(OCC3CCOCC3)cc2)[nH]n1	0.7277%
COC(=O)C1CCN(C(=O)CN2CCN(c3cccc(C)c3)CC2)CC1	-8.309%
C1CCC(CSc2nnnn2C2CC2)OC1 (centres undefined)	-5.592%
CCOc1ncccc1C(=O)NCCN(CC)C1CC1	-2.077%
CC(C)C(O)C(C)(C)CNC(=O)NCc1ccc(-n2cncn2)cc1 (centres undefined)	-5.14%
Cc1ccc(CN2CC3(CCNCC3)CCC2=O)c(F)c1F	-4.713%
CS(=O)(=O)c1ccc(OCCNCc2ccc(F)cc2)cc1	-11.24%
CCC(CO)NC(=O)Nc1cc(F)ccc1Br (centres undefined)	7.156%
CSCCN1CCC(NC(=O)c2cccc(C3CCCNC3)c2)CC1 (centres undefined)	92.44%
O=C(O)c1csc(S(=O)(=O)N2CCN(Cc3c(F)cccc3Cl)CC2)c1	1.307%
CC(C)Oc1cccc(CN2CCC(c3n[nH]c4ncccc34)CC2)c1	89.98%
Cn1ccnc1SCCNC1CCN(c2ncccn2)CC1	12.3%
OCC(O)CSCc1nnc(-c2ccc(Cl)cc2)o1 (centres undefined)	-3.672%
Cn1cc(C(=O)N2CCCC2CCc2ccccc2)cn1 (centres undefined)	11.22%
O=C(C1CCC1)N1CCCn2nc(CNc3ncccn3)cc2C1	131.9%
COc1ccc(CN2C[C@@H]3OCC(=O)N(CC(N)=O)[C@@H]3C2)cc1	-8.877%
Cc1cccc(NC(=O)c2[nH]nc(C(C)C)c2Br)n1	122.8%
N#Cc1c(Cl)nsc1N1CCN(CC2CC2)CC1	5.491%
CC(C)CN1CC(C(=O)NCCOc2ccc3c(c2)OCO3)CC1=O (centres undefined)	103.1%
Cc1ccc(CN2C[C@@H]3C[C@H](C(=O)NCC4CC4)N(C)[C@@H]3C2)o1.O=C(O)C(F)(F)F.O=C(O)C(F)(F)F	102.8%
O=C(NCC1(O)COCCN(Cc2cccc(O)c2)C1)c1cnccn1 (centres undefined)	119.9%
Cc1nnc(N2CC[C@H](OCC3CC3)[C@@H](Cc3ccccc3)C2)s1.O=C(O)C(F)(F)F	-12.39%
Cc1nn(-c2ccccc2)c(C)c1-c1ccnc(N2CCC(O)CC2)n1	-6.995%
Cc1ccc2c(n1)N(CCN(C)C)CCN(C(=O)c1ccsc1)C2	-6.316%
O=C(NCCc1cccc(F)c1)NCC(O)c1cccc(F)c1 (centres undefined)	4.017%
CCOCC(=O)N1CC[C@H]2[C@@H]1CCC(=O)N2Cc1csc(C)n1	22.07%
